Reference: the supplement of paper PMC10338343
± gives the standard deviation.

System: EfPiwi piRISC loaded with L1MC piRNA (26 nt)
Assay: pre-steady-state target cleavage rate (min^-1); auxiliary factor: 500 nM Ephydatia muelleri Gtsf1; guide: L1MC piRNA 5'p-UAACUAAAUACUAUGCAAGCUGUAGG; MIWI and MILI are mouse PIWI proteins and EfPiwi is from a freshwater sponge; tags in brackets are library labels; higher = faster piRNA-guided slicing of the target
Summary of the method: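 A transcribed, DNA-blocked target RNA library […] was incubated at 33 °C for 0–8 or 0–960 min with 1 nM active affinity-purified piRISC carrying one synthetic guide, in HEPES–potassium acetate buffer with or without 500 nM GTSF1 partner protein. Uncleaved targets were then sequenced and normalised to depth and to weakly complementary targets. Data from three trials were pooled, with k3 capped at 0.0001 min^-1, and a burst-and-steady-state fit yielded the pre-steady-state cleavage rate.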

Sequence: UCCUGGAUGUCGAACGAUAGUAUUAUAGUUA
- pre-steady-state target cleavage rate: < 0.0001

Sequence: UCCUGCUACAGCUUGCAUAGUAUAUAGAUA
- pre-steady-state target cleavage rate: 0.00352 ± 0.0017

Sequence: UCCUGGAUGUCGAACCAUCGUAUUUAGUUA
- pre-steady-state target cleavage rate: < 0.0001

Sequence: UCCUGGAUGUCGUGUGCAUAGUAUUUAGUUA
- pre-steady-state target cleavage rate: 0.0038 ± 0.0033
